Test results as given in PubChem BioAssay (Tox21).
Inconclusive results are not listed. The source made the active and inactive calls. Unless noted, the call rests on the fitted dose curve.

Key:
[1] = Nuclear factor erythroid 2-related factor 2/antioxidant responsive element (Nrf2/ARE) small molecule agonists: qHTS cell viability counter screen in human keratinocytes (AID 1919968; active means well fitted curve in the direction sought with a large enough effect in the repeat runs; an effect the other way counts as inactive or inconclusive; further: nearly all actives have a fitted effect of over 55% in size)
How it was run: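 Cytotoxicity was multiplexed with the Nrf2/ARE luciferase assay in the same wells. Stably transfected HaCaT keratinocytes were treated with test compounds for 23 h at 37 C. Cell viability was then measured by CellTiter-Fluor fluorescence.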

[2] = target: Gonadotropin-releasing hormone receptor (Homo sapiens) (UniProt P30968); test: Human gonadotropin-releasing hormone receptor (GnRHR) small molecule agonists, calcium flux assay in GnRHR-HEK293 cells (AID 1920063); further: nearly all actives have a fitted effect of over 35% in size
Sequence of Gonadotropin-releasing hormone receptor (Homo sapiens) (P30968 whole entry, looked up): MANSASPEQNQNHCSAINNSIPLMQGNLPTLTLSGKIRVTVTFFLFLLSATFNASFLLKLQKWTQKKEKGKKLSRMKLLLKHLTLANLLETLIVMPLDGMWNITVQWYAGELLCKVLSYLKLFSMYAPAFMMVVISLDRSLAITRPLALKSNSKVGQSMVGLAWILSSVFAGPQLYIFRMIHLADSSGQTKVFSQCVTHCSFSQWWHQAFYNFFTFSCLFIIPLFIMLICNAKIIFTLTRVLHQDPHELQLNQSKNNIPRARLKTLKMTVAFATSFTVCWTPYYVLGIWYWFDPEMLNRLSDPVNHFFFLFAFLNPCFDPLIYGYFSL
How it was run: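 Agonist activity was measured as intracellular calcium flux in HEK293 cells engineered to stably express human GnRHR. After dye loading for 1 hour at 37 C, compounds in DMSO were added and fluorescence was followed for 3 minutes.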

[3] = target: KiSS-1 receptor (Homo sapiens) (UniProt Q969F8); test: Human kisspeptin (KISS1R) small molecule agonists, calcium flux assay in KISS1R-HEK293 cells (AID 1920064; active means well fitted curve in the direction sought with a large enough effect in the repeat runs; an effect the other way counts as inactive or inconclusive)
Sequence of KiSS-1 receptor (Homo sapiens) (Q969F8 whole entry, looked up): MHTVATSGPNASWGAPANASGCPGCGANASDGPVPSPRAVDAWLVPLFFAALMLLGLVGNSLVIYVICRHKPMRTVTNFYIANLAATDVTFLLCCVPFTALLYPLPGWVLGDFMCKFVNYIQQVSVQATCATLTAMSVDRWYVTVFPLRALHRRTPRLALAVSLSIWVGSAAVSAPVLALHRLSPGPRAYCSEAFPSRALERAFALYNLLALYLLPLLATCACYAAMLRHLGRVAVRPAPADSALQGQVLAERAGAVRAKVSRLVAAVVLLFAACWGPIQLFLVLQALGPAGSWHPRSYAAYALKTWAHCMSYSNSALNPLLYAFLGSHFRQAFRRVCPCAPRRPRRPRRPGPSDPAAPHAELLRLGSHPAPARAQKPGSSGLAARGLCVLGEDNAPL
How it was run: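 Agonist activity is monitored as intracellular calcium rise in engineered HEK293 cells carrying human KISS1R. Cells are dye-loaded for 1 h at 37 C before compound addition, and fluorescence is recorded for 3 min.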

[4] = p53 small molecule agonists, cell-based qHTS assay with human liver microsomes (AID 1963577)
How it was run: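 p53RE-bla reporter cells were pre-incubated 5 h at 37 C, then treated with compounds plus human liver microsomes (0.5 mg/mL final) and NADPH (0.5 mg/mL final) for 16 h at 37 C. Beta-lactamase activity was read by LiveBLAzer fluorescence after 2 h at room temperature.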

[5] = p53 small molecule agonists, cell-based qHTS assay with rat liver microsomes (AID 1963578)
How it was run: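 p53RE-bla cells were exposed to compounds together with rat liver microsomes (0.5 mg/mL final) and NADPH (0.5 mg/mL final) for 16 h at 37 C, then read by LiveBLAzer beta-lactamase fluorescence after 2 h at room temperature.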

[6] = p53 small molecule agonists, cell-based qHTS assay with human liver microsomes: qHTS cell viability counter screen (AID 1963579); further: nearly all actives have a fitted effect of over 45% in size
How it was run: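 p53RE-bla cells (4,000/well) were pre-incubated 5 h at 37 C, then given compounds in DMSO plus human liver microsomes (0.5 mg/mL final) and NADPH (0.5 mg/mL final) for 16 h at 37 C. Viability was read by CellTiter-Glo luminescence.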

[7] = p53 small molecule agonists, cell-based qHTS assay with rat liver microsomes: qHTS cell viability counter screen (AID 1963580); further: nearly all actives have a fitted effect of over 45% in size
How it was run: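 Luminescent ATP readout (CellTiter-Glo, 30 min at room temperature) reports viability of p53RE-bla HCT-116 cells after 16 h at 37 C with test compounds under metabolic activation by rat liver microsomes and NADPH at 0.5 mg/mL final each.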

[8] = p53 small molecule agonists, cell-based qHTS assay: qHTS cell viability counter screen (AID 1963581); further: nearly all actives have a fitted effect of over 45% in size
How it was run: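 Viability was counter-screened in parallel with the p53 agonist reporter by measuring intracellular ATP luminescence in the same HCT-116 p53RE-bla wells after 16 h compound treatment at 37 C.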

[9] = target: 5-hydroxytryptamine receptor 2A (Homo sapiens) (UniProt P28223); test: 5-hydroxytryptamine receptor 2A (HTR2A) small molecule antagonists, cell-based qHTS assay (AID 1963586); further: nearly all actives have a fitted effect of over 45% in size
Sequence of 5-hydroxytryptamine receptor 2A (Homo sapiens) (P28223 whole entry, looked up): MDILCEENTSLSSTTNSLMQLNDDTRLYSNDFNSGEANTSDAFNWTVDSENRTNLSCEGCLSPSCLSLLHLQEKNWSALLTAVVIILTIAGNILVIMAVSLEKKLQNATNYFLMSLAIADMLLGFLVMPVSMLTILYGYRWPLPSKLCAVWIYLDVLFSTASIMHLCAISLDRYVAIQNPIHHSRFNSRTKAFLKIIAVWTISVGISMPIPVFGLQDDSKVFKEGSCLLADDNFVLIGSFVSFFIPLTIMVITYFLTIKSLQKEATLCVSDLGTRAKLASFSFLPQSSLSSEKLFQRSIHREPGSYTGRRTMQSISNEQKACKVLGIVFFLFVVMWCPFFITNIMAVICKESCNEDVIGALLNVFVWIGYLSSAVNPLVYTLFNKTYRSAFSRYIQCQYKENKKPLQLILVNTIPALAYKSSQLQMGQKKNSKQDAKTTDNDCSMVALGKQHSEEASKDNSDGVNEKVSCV
How it was run: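 CHO cells stably expressing human HTR2A were plated for 18 h at 37 C, then loaded with calcium dye for 1 h. Compounds were preincubated 5 min at room temperature before DOI (4 nM solution) was added. Kinetic fluorescence was read for 3 min.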

[10] = target: 5-hydroxytryptamine receptor 2A (Homo sapiens) (UniProt P28223); test: 5-hydroxytryptamine receptor 2A (HTR2A) small molecule agonists, cell-based qHTS assay (AID 1963587); further: nearly all actives have a fitted effect of over 30% in size
How it was run: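 HTR2A-CHO cells, plated 18 h at 37 C/5% CO2, dye-loaded 1 h at 37 C; compounds in DMSO added by pin tool (agonist mode). Intracellular calcium flux read as kinetic fluorescence on FDSS over 2 min at 1 s intervals.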

[11] = target: Muscarinic acetylcholine receptor M1 (Homo sapiens) (UniProt P11229); test: Cholinergic receptor muscarinic 1 (CHRM1) small molecule antagonists, cell-based qHTS assay (AID 1963588); further: nearly all actives have a fitted effect of over 40% in size
Sequence of Muscarinic acetylcholine receptor M1 (Homo sapiens) (P11229 whole entry, looked up): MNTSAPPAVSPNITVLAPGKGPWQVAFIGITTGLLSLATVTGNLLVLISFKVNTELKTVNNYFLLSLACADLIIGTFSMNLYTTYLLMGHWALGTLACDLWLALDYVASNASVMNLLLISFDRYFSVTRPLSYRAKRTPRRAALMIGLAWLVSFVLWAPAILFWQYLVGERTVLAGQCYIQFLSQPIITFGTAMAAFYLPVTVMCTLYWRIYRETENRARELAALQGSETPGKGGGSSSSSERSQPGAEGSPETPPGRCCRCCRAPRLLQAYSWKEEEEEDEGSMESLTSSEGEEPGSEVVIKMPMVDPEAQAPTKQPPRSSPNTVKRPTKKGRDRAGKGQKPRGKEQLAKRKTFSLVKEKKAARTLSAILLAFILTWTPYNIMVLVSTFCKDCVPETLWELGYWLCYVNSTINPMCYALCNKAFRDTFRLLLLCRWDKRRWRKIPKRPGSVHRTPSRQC
How it was run: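 Compounds were tested at 15 concentrations in three independent runs. Dye-loaded CHRM1-CHO cells were exposed 5 min at room temperature before stimulation by acetylcholine added at 50nM. Intracellular calcium was read kinetically on FDSS for 3 min.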

[12] = cAMP Responsive Elements (CRE) small molecule antagonists, cell-based qHTS assay (AID 1963591; active means well fitted inhibition curve with a large enough effect in the signal ratio in the repeat runs, not every such curve was filed as active; the % refers to the signal ratio)
How it was run: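 Cells (CRE-bla HEK 293T, DMEM with 10% dialyzed FBS and 25 mM HEPES) are seeded and incubated 18 h. Compounds are added with NKH477 agonist at 0.25 uM final for 3 h, then FRET substrate for 2 h.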

[13] = target: Beta-2 adrenergic receptor (Homo sapiens) (UniProt P07550); test: Adrenergic beta2 receptor (ADRB2) small molecule antagonists, cell-based qHTS assay (AID 1963592); further: nearly all actives have a fitted effect of over 50% in size; further: potency means the concentration at half of the fitted maximal effect; on activity change, negative = inhibition: series mostly up to about 92 µM
Sequence of Beta-2 adrenergic receptor (Homo sapiens) (P07550 whole entry, looked up): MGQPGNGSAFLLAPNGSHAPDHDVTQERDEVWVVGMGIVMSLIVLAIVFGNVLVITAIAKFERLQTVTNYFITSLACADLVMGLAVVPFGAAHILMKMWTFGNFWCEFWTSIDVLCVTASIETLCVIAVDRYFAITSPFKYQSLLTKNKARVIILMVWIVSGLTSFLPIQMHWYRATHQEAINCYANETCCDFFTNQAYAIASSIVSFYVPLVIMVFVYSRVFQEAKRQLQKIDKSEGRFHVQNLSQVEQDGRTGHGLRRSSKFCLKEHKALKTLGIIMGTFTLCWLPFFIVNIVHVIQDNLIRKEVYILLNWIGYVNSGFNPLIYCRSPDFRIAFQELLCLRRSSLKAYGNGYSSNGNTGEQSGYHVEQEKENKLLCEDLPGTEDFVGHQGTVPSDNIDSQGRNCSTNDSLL
How it was run: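 Assay format: CHO-ADRB2 cells, 18-20hr seeding at 37C/5% CO2, then compound plus 1nM isoproterenol agonist mix for 0.5hr RT. Homogeneous time-resolved fluorescence cAMP detection after 1hr, expressed as 665/615 nm ratio.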

[14] = target: D(2) dopamine receptor (Homo sapiens) (UniProt P14416); test: Dopamine D2 receptor (DRD2) small molecule agonists, cell-based qHTS assay (AID 1963594); further: nearly all actives have a fitted effect of over 35% in size
Sequence of D(2) dopamine receptor (Homo sapiens) (P14416 whole entry, looked up): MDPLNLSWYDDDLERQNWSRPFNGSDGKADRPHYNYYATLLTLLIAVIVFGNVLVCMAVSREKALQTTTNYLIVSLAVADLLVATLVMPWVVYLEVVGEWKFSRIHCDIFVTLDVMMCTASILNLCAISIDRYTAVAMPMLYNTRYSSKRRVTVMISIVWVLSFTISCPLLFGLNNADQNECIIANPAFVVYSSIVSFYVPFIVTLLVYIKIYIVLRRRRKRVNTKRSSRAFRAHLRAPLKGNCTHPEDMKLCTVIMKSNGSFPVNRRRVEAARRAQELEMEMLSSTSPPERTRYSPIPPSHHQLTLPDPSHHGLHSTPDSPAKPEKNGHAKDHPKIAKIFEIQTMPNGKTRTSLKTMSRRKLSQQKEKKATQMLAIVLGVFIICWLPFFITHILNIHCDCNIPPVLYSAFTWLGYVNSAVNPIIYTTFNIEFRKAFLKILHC
How it was run: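 HEK293 cells stably expressing DRD2 were cultured 24 h at 37 C, then given Ro20-1724 (0.1 mM final) and compounds for 10 min at room temperature. NKH477 (200nM) was then added for 30 min. cAMP was read by HTRF.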

[15] = target: D(2) dopamine receptor (Homo sapiens) (UniProt P14416); test: Dopamine D2 receptor (DRD2) small molecule antagonists, cell-based qHTS assay (AID 1963595; active means well fitted inhibition curve with a large enough effect in the signal ratio in the repeat runs, with a control signal flat; the % refers to the signal ratio)
How it was run: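 HEK293 cells stably expressing DRD2 were preincubated with 0.1 mM Ro20-1724, then with compound for 10 min at room temperature. Cells were stimulated with 200 nM NKH477 plus 12 nM quinpirole for 30 min, and cAMP was read by HTRF.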

[16] = G protein-coupled receptor (GPCR) small molecule agonists, calcium flux assay: HEK293 wild type cell line counter screen (AID 1920065)
How it was run: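 Seed cells, incubate 18 h (37 C, 5% CO2); add calcium dye, 1 h at 37 C; pin-transfer compounds, ATP control or DMSO; read fluorescence 480/540 nm each second for 3 min.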

[17] = p53 small molecule agonists, cell-based qHTS assay (AID 1963582; active means well fitted activation curve with a large enough effect in the signal ratio in the repeat runs, not every such curve was filed as active; the % refers to the signal ratio)
How it was run: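 Cells carrying a p53-responsive bla reporter are treated with test compounds for 16 h at 37 C; beta-lactamase activity is then detected with LiveBLAzer B/G FRET substrate after 2 h at room temperature.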

[18] = target: Muscarinic acetylcholine receptor M1 (Homo sapiens) (UniProt P11229); test: Cholinergic receptor muscarinic 1 (CHRM1) small molecule agonists, cell-based qHTS assay (AID 1963589); further: nearly all actives have a fitted effect of over 35% in size
How it was run: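 Cells were plated and incubated 18 h at 37 C/5% CO2, loaded with calcium dye for 1 h at 37 C, then treated with compounds in DMSO. Fluorescence was recorded kinetically at 1 sec intervals.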

[19] = cAMP Responsive Elements (CRE) small molecule agonists, cell-based qHTS assay (AID 1963590)
How it was run: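 Cells carrying a CRE-driven beta-lactamase reporter (HEK 293T) are seeded, incubated overnight (18 h), and treated with test compounds for 3 h at 37 C; reporter activity is then detected with a FRET substrate after 2 h at room temperature.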

[20] = target: Beta-2 adrenergic receptor (Homo sapiens) (UniProt P07550); test: Adrenergic beta2 receptor (ADRB2) small molecule agonists, cell-based qHTS assay (AID 1963593);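 further: CHO cells stably overexpressing human ADRB2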
How it was run: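 CHO cells stably over-expressing ADRB2 were plated overnight at 37C, then dosed with compounds plus a stimulation mix containing 100uM IBMX and 25uM Ro-20-1724 for 0.5hr at room temperature. cAMP was measured by HTRF competition, 1hr.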
On the % scale 0 is the no-effect control and ±100 the full control effect.

O=C(O)c1cc(Cl)cc([N+](=O)[O-])c1Cl
inactive: Potency [1] | Potency [2] | outcome [3] | Potency [4] | Potency [5] | Potency [6] | Potency [7] | Potency [8] | Potency [9] | Potency [10] | Potency [11] | Potency [12] | Potency [13] | Potency [14] | Potency [15]

CCOc1nc(F)cc2nc(S(=O)(=O)Nc3c(Cl)cccc3C(=O)OC)nn12
inactive: Potency [1] | outcome [3] | outcome [16] | Potency [4] | Potency [5] | Potency [6] | Potency [8] | Potency [17] | Potency [9] | Potency [10] | Potency [11] | Potency [18] | Potency [12] | Potency [13] | Potency [14] | Potency [15]

CC(C=O)Cc1ccc(C(C)C)cc1 (stereo not drawn)
inactive: Potency [2] | outcome [3] | outcome [16] | Potency [4] | Potency [5] | Potency [6] | Potency [7] | Potency [8] | Potency [17] | Potency [9] | Potency [10] | Potency [11] | Potency [18] | Potency [19] | Potency [12] | Potency [13] | Potency [14] | Potency [15]

FC1(F)C(F)(F)C(F)(F)C2(F)C(F)(C1(F)F)C(F)(F)C(F)(F)C1(F)C(F)(F)C(F)(F)C(F)(F)C(F)(F)C12F (stereo not drawn)
inactive: Potency [2] | outcome [3] | outcome [16] | Potency [4] | Potency [5] | Potency [6] | Potency [7] | Potency [8] | Potency [17] | Potency [9] | Potency [10] | Potency [11] | Potency [18] | Potency [19] | Potency [12] | Potency [13] | Potency [14] | Potency [15]

NCC[C@H](O)C(=O)N[C@@H]1C[C@H](N)[C@@H](O[C@H]2O[C@H](CN)[C@@H](O)[C@H](O)[C@H]2O)[C@H](O)[C@H]1O[C@H]1O[C@H](CO)[C@@H](O)[C@H](N)[C@H]1O
inactive: activity change [2] -0.191% [at 0.217 µM, stronger effect = higher value] | activation [3] 0.177% [at 0.29 µM] | activation [16] 0.401% [at 0.217 µM] | activation [4] 0.0378% [at 0.249 µM] | activation [5] -0.443% [at 0.249 µM] | activity change, negative = cytotoxicity [6] 4.34% [at 0.249 µM] | activity change, negative = cytotoxicity [7] 1.45% [at 0.249 µM] | activity change, negative = cytotoxicity [8] -9.5% [at 0.249 µM] | activation [17] 0.378% [at 0.249 µM] | activation [19] -1.43% [at 0.349 µM] | activity change, negative = inhibition [12] -1.04% [at 0.349 µM] | activity change, negative = inhibition [13] 4.47% [at 0.349 µM] | activation [20] 21.1% [at 0.349 µM] | activation [14] -17.8% [at 0.349 µM]

O=C(CCCl)NCCc1ccccc1
inactive: Potency [2] | outcome [3] | outcome [16] | Potency [4] | Potency [5] | Potency [6] | Potency [7] | Potency [8] | Potency [17] | Potency [9] | Potency [10] | Potency [11] | Potency [18] | Potency [19] | Potency [12] | Potency [15]

C=CC/C=C/C
inactive: Potency [2] | outcome [3] | outcome [16] | Potency [4] | Potency [5] | Potency [6] | Potency [7] | Potency [8] | Potency [9] | Potency [10] | Potency [11] | Potency [18] | Potency [19] | Potency [12] | Potency [13] | Potency [14]

Nc1ccc(F)c([N+](=O)[O-])c1
inactive: Potency [2] | outcome [3] | outcome [16] | Potency [4] | Potency [5] | Potency [6] | Potency [7] | Potency [8] | Potency [17] | Potency [9] | Potency [10] | Potency [11] | Potency [19] | Potency [12] | Potency [13] | Potency [14] | Potency [15]

O=S(=O)(c1ccccc1)c1ccc(Cl)cc1
inactive: Potency [2] | outcome [3] | outcome [16] | Potency [4] | Potency [5] | Potency [6] | Potency [7] | Potency [8] | Potency [9] | Potency [10] | Potency [11] | Potency [18] | Potency [19] | Potency [12] | Potency [13] | Potency [14] | Potency [15]

COc1cc2c(cc1OC)C(=O)C(CC1CCN(Cc3ccccc3)CC1)C2 (stereo not drawn)
inactive: Potency [2] | outcome [3] | outcome [16] | Potency [4] | Potency [5] | Potency [6] | Potency [7] | Potency [8] | Potency [17] | Potency [9] | Potency [10] | Potency [18] | Potency [19] | Potency [14]
active: Potency [13] 18.8 µM

O=CNNC=O
inactive: Potency [2] | outcome [3] | outcome [16] | Potency [4] | Potency [5] | Potency [6] | Potency [7] | Potency [8] | Potency [17] | Potency [9] | Potency [11] | Potency [19] | Potency [12] | Potency [13] | Potency [14]

O=C(CS)Nc1ccccc1
inactive: Potency [2] | outcome [3] | outcome [16] | Potency [4] | Potency [5] | Potency [6] | Potency [7] | Potency [8] | Potency [17] | Potency [10] | Potency [11] | Potency [18] | Potency [19] | Potency [12] | Potency [13] | Potency [14]

CCCS(=O)c1ccc2nc(NC(=O)OC)[nH]c2c1 (stereo not drawn)
inactive: Potency [2] | outcome [3] | outcome [16] | Potency [4] | Potency [5] | Potency [6] | Potency [7] | Potency [8] | Potency [9] | Potency [10] | Potency [18] | Potency [19] | Potency [13] | Potency [20] | Potency [15]
